The structures appear in SMILES notation. Where “and” joins values, the source holds several entries; their conditions need not be identical. Equal values may be shown once. The campaign covered roughly 420,000 compounds. About 64,000 (15%) were called active. A call without a number means that no potency is given here. Another 27% or so got no clear call; they are omitted. This excerpt belongs to a sample that is enriched for actives. Unmarked numbers belong to inactive results. Calls follow the shape of the dose curve; as a rule, active = well fitted inhibition curve with a large enough effect; inconclusive = small, poorly fitted or top-dose-only effect; inactive = flat fitted curve, though single readings scatter.
Potency is read from the fitted curve at half-maximal effect.

This test is described as follows: qHTS for Inhibitors of human tyrosyl-DNA phosphodiesterase 1 (TDP1): qHTS in cells in absence of CPT. Also: nearly all actives have a fitted effect of over 55% in size. As to conditions: DT40 Tdp1-/- hTDP1 cells, no CPT, ATP luminescence, 48 h; series mostly up to 46.2 µM. The essentials:
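DT40 Tdp1-/-;hTDP1 cells, no CPT (DMSO vehicle only), 400 cells/well; compounds pin-transferred; ≥48 hr, 37 °C; CellTiter-Glo 30 min RT dark, luminescence read.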
On to `CC(C)CN1CCN(Cc2ccccc2C(F)(F)F)CC1CCO` (centres undefined), for which the Potency entry was “inactive”.
Turning to `O=C1C2CCN(CC2)C1(CO)CO`, the Potency was 5.96 µM (active) and 4.61 µM (active).
As for `CCCC(C)n1[nH]c(=O)c2c1NC(=O)CSC2c1ccc(OC)c(OC)c1` (centres undefined), the Potency entry was “inactive”.
The same measure, in the same setting: with `COc1ccccc1-n1c(O)c(C=NC2CC2)c(=O)[nH]c1=O` the entry was “inactive”; with `CCOC(=O)CNC(=O)N1Cc2cc(N3CCCCC3)ccc2-n2nncc2C1`, “inactive”.
Same read-out and setting: with `c1ccc(CC2CCCCN2)cc1` (centres undefined) the entry was “inactive”; with `CN1CCN(c2cc(N3CCNCC3)ccc2[N+](=O)[O-])CC1`, 7.31 µM (active).
Same read-out and setting: the result for `CC(=NC1CCN(Cc2ccccc2)CC1)c1c(O)n(C)c(=O)n(C)c1=O` reads “inactive”; that for `Cn1c(O)c(C=Nc2ccc3c(c2)CCC3)c(=O)n(C)c1=O`, “inactive”.
In the case of `O=c1[nH]c(=O)n(Cc2ccccc2)c(O)c1/C=N/Nc1c(F)c(F)c(F)c(F)c1F`, the Potency entry was “inactive”.
Same read-out and setting: with `COc1ccc2c(c1)NP(=S)(c1ccccc1)N2` (centres undefined) the figure was 16.4 µM (active).
On the same count and under the same terms, with `Cc1cc(C)c2c(c1)NP(=S)(c1ccccc1)N2` (centres undefined) the entry was “inactive”; with `Cc1nc2ccccc2c(=O)n1-c1ccc(Cl)cc1Cl`, 23.1 µM (active); with `NC(=O)Cn1cc(C(=O)c2ccccc2F)c2ccccc21`, “inactive”.
On the same count and under the same terms, with `Cc1cc(=O)oc2c(C)c(OCC(=O)N3CCN(Cc4ccc5c(c4)OCO5)CC3)ccc12` the entry was “inactive”.
For `Cc1nc2ccc(N3CCN(C)CC3)cc2nc1C`, the Potency result was “inactive”.
Same read-out and setting: the result for `N#Cc1ccc(Cn2cc(C(=O)c3ccco3)c3ccccc32)cc1` reads 23.1 µM (active).
Regarding `CC(C)c1ccc(OCC(=O)N2CCCN(C)CC2)cc1`, the Potency entry is “inactive”.
Same read-out and setting: the result for `O=C(Nc1cccc2ccccc12)N1CCC2(CC1)OCCO2` reads “inactive”; that for `COc1ccc(CCn2c(O)c(C=NC3CC3)c(=O)[nH]c2=O)cc1OC`, “inactive”; that for `COc1cccc(-c2nc3ccc(N4CCN(C)CC4)cc3[nH]2)c1`, “inactive”.
For `CCN1CCN(Cc2cc(OC)c3c(c2)OCO3)CC1`, the Potency result is “inactive”.
Still for that read-out and setting: the result for `COc1cccc(C(=O)N2C[C@H]3C[C@@H](C2)c2cccc(=O)n2C3)c1` reads “inactive”.
The same measure, in the same setting: the result for `N#Cc1c(Cl)c(Cl)c(Cl)c(C#N)c1Cl` reads 25.1 nM (active) and 517 nM (active).
`O=C(CN1CCCCC1)Nc1ccc(Br)cc1C(=O)c1ccccc1Cl`: the Potency entry was “inactive”.
Same read-out and setting: with `O=S(=O)(O)C(F)(F)C(F)(F)C(F)(F)C(F)(F)F` the entry was “inactive”; with `Cc1ccc(OC(=O)N(C)C[C@@H]2OCc3cnnn3CCCC(=O)N([C@H](C)CO)C[C@@H]2C)cc1`, “inactive”.
On the same count and under the same terms, the result for `O=c1c2ccccc2nc(/C=C/c2ccc(F)cc2)n1-c1ccccc1O` reads 16.4 µM (active); that for `O=c1c2ccccc2nc(CBr)n1-c1ccc(Cl)cc1`, “inactive”; that for `COc1cccc(N2C(=O)NC(=O)/C(=C\c3cn(C)c4ccccc34)C2=O)c1`, “inactive”.
The same measure, in the same setting: the result for `Cn1c(O)c(C(=Nc2ccc(F)cc2)c2ccccc2)c(=O)n(C)c1=O` reads 9.2 µM (active).
For the compound `C1CC[C@H]([C@@]23C[C@H](C[C@H]4CCCN[C@H]42)[C@@H]2CCCCN2C3)NC1`, the activity change, negative = growth inhibition was -7.17% [at 9.04 µM].
Regarding `Cn1cc(/C=C/c2nc3ccccc3c(=O)n2-c2ccccc2)c2ccccc21`, the Potency is 8.2 µM (active).
On the same count and under the same terms, the result for `O=c1c2ccccc2nc(-c2ccc(Cl)cc2Cl)n1-c1ccncc1` reads “inactive”.

Values taken from PubChem BioAssay AID686978 (National Center for Advancing Translational Sciences (NCATS), 2013).
